NADH enzymes – inhibitors of PK/LDH coupling enzymes, profiling panel, artefact control, biochemical, MLSMR library | coupled PK/LDH NADH assays, four targets | IC50, µM (series often up to 10 µM) | 65,000 tested, 0.02% active;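 active = single-dose screening hits from any of four coupled enzyme assays that gave an IC50 when retested across doses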;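 note: the DPM-DC format reads NADH fluorescence rather than 340 nm absorbance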
Fluor 339 460 – intrinsic fluorescence of library compounds, ex339/em460 – biochemical, MLSMR library, data from DPM-DC assay, artefact control, profiling panel; fluorescence fold increase at 10 µM; compound autofluorescence, ex339/em460 nm, NADH buffer; hits give high values; 1 = no-compound wells, NADH background; 65,000 tested, 5.5% active; AID 709, 2007;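 active = at 10 µM, mean starting fluorescence two-fold or more over control wells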;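 note: signal is the first read of a kinetic run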
Spn MK inh – S. pneumoniae MK inhibitors, primary screen, biochemical, PK/LDH-coupled NADH absorbance | mevalonate kinase [Streptococcus pneumoniae D39] | 65,000 tested, 0.48% active | inhibition, % at 10 µM | purified MK, PK/LDH-coupled NADH absorbance 340 nm | AID 555, 2006;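 active = ranked among the strongest by inhibition in the single 10 µM screen, a fixed top-ranked set picked for dose follow-up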
Abs 340nm – compound light absorbance at 340 nm, profiling panel, artefact control, biochemical, MLSMR library, data from PS, PMK, MK assays. compound absorbance at 340 nm, fold over control. fold change at 10 µM. 65,000 tested, under 10 active. AID 708, 2007;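 active = at 10 µM dose, initial 340 nm absorbance at least 2 fold that of control wells; inactive = change under 2 fold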;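 note: initial absorbance extrapolated from kinetic A340 decline of NADH oxidation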
PMK inhibit – S. pneumoniae PMK inhibitors, primary screen, biochemical, mevalonate pathway, pilot trial included; phosphomevalonate kinase (Streptococcus pneumoniae D39); purified PMK, PK/LDH-coupled NADH absorbance 340 nm; 65,000 tested, 0.49% active; inhibition, % at 10 µM;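 active = top-ranked compounds by inhibition in the single 10 µM screen, taking a fixed number of the strongest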
DPM-DC inhibit – S. pneumoniae DPM-DC inhibitors, primary screen, biochemical, PK/LDH-coupled NADH fluorescence | diphosphomevalonate decarboxylase (Streptococcus pneumoniae D39) | purified DPM-DC | calls only at 10 µM | 65,000 tested, 0.49% active | AID 556, 2006;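 active = the 320 compounds with the highest percent inhibition in the single-dose primary screen, excluding strongly autofluorescent ones, cut at about 32% in these data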;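 note: kinetic rate of NADH fluorescence loss reporting ADP formed by the decarboxylase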
Numbers stand for hits; - = inactive; . = not tested or not shown; [ ] = remark or other dose. The list is not random: actives were taken first. Their share in the collection is about 6.8%.

SMILES	NADH enzymes	Fluor 339 460	Spn MK inh	Abs 340nm	PMK inhibit	DPM-DC inhibit
CCOC(=O)c1ccc(N=CC2=C(O)CC(c3ccco3)CC2=O)cc1 (configuration not stated)	-	-	-	-	-	-
CCOC(=O)c1cc2c(=O)n3cccc(C)c3nc2n(CCCOC)c1=NC(=O)c1cccnc1	14µM[fluoresces]	2.3	-	-	29	.
COc1ccc2[nH]c(=O)c(CN(C)C(=O)c3ccncc3)cc2c1	-	2	-	-	-	-
CCC(=O)N(CCO)Cc1cc2ccc(C)c(C)c2[nH]c1=O	-	-	-	-	-	-
Cn1c(-c2c(N)n(C3CCCC3)c3nc4ccccc4nc23)nc2ccccc21	-	3.8	-	-	-	.
COc1ccc(CCNC(=O)c2cc3c(=O)n4cccc(C)c4nc3n(Cc3ccncc3)c2=N)cc1	-	-	-	-	-	-
CCCn1nc(NC(=O)c2ccco2)c2cc3ccc(C)cc3nc21	-	3.91	-	-	-	.
Cc1oc2ncnc(N)c2c1C	-	-	-	-	-	-
CNc1nnc(-c2cc3ccccc3oc2=O)s1	-	2.3	-	-	-	-
CCc1cc2c(=O)c(-c3nc4ccccc4n3C)c(COCC(=O)O)oc2cc1O	-	-	-	-	-	-
CCN(CC)C(=O)Cn1c(=O)n(-c2ccccc2)c(=O)n1CC(=O)N(CC)CC	-	-	-	-	-	-
Cn1c(C(=O)NCCCN2CCCC2=O)cc2c(=O)n(C)c3ccccc3c21	-	-	-	-	-	-
c1nc(N2CCNCC2)c2sc3nc(N4CCOCC4)c4c(c3c2n1)CCC4	-	2.1	-	-	-	.
COc1ccc2c(-c3ccccc3)cc(N3CCOCC3)nc2c1	-	2.9	-	-	-	-
Cc1ccc(-c2cc(C(=O)NCc3ccco3)c3ccccc3n2)o1	-	4.9	-	-	-	.
CC(NC(=O)c1ccc(CS(=O)(=O)Cc2ccccc2F)o1)c1ccc2c(c1)OCCO2 (configuration not stated)	-	-	-	-	-	-
Cc1ccccc1OCCCN1CCCC1	-	-	43.0	-	-	-
CCOC(=O)C1CCCN(c2c(N3CCN(c4ccccn4)CC3)c(=O)c2=O)C1 (configuration not stated)	-	-	-	-	-	-
COc1ccc2cc(CN(Cc3cccnc3)Cc3nnnn3Cc3ccccc3)c(=O)[nH]c2c1	-	-	-	-	-	-
COc1ccc(-c2ccc(CCC(=O)O)n2C(C)C)cc1	-	2	-	-	-	-
CCN1CCN(Cc2nc3c(c(=O)n(C)c(=O)n3C)n2C(C)C(C)=O)CC1 (configuration not stated)	-	-	-	-	-	-
Cc1nc2c(C(=O)N3CCN(c4ccccn4)CC3)cnn2c(C)c1Cc1cccc(Cl)c1	-	-	-	-	-	-
CCCCn1c(=NC(=O)c2cccnc2)c(C(=O)OCC)cc2c(=O)n3ccccc3nc21	-	2.3	-	-	-	.
COc1cc(OC)cc(-c2nnc(Nc3nc4c(F)cccc4s3)o2)c1	-	3.4	-	-	-	.
Cc1cc(=O)oc2cc(OC(C)C(=O)N3CCCc4ccccc43)ccc12 (configuration not stated)	-	-	-	-	-	-
SMILES	NADH enzymes	Fluor 339 460	Spn MK inh	Abs 340nm	PMK inhibit	DPM-DC inhibit
c1ccc2[nH]c(SN3CCOCC3)nc2c1	-	-	54	-	-	-
CCOc1ccc(-c2cc3nc(C4CCN(C(=O)OC(C)(C)C)CC4)c(C(=O)O)cn3n2)cc1	-	4.4	-	-	-	.
CCOCCCNC(=O)CCNC(=O)c1cc(OC)c(OC)c(OC)c1	-	-	-	-	-	-
Cc1ccc2cc(C#N)c(N3CCCN(C(=O)C4CCCO4)CC3)nc2c1C (configuration not stated)	-	2.4	-	-	-	-
COCc1nc(-c2ccc(-c3ccc(OC)cc3)nc2OC)no1	-	2.13	-	-	-	.
Nc1ccc2oc(-c3ccccn3)nc2c1	-	-	-	-	-	-
COc1ccc(-c2nnc(-c3ccc(N)cc3)o2)cc1	-	2.9	-	-	-	.
O=C(CN1CCN(c2ncccn2)CC1)NCCC1=CCCCC1	-	-	49.0	-	-	-

Screening data deposited in PubChem BioAssay by SRMLSC.
